The record followed here is PMC11006913.

Common to all, as to experiment: PBM; 200 nM protein, PBS
Details in all cases: dsDNA, one strand shown

Assay [1] addresses HESX1 (Homo sapiens, UniProt Q9UBX0 95-180, R165K).
Assay [2] has as its target HESX1 (Homo sapiens, UniProt Q9UBX0 95-180).
Assay [3] concerns the target HESX1 (Homo sapiens, UniProt Q9UBX0 95-180, P111T).
The target in assay [4] is HOXB4 (Homo sapiens, UniProt P17483 148-234).
The target in assay [5] is T1, VENTX (Homo sapiens, UniProt O95231 78-163, R121Q).
T1 sequence: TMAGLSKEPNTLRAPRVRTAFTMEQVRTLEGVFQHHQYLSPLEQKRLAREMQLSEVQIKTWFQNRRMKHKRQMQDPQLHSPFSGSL

For assay [6], the target named is HOXA4 (Homo sapiens, UniProt Q00056 201-287, W262R).
Sequence of HOXA4 (Homo sapiens, UniProt Q00056 201-287, W262R) (Q00056 201-287 W262R): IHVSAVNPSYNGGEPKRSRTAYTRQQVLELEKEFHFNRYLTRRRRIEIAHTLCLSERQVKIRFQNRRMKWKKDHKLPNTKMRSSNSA
For assay [7], the target named is T2, VENTX (Homo sapiens, UniProt O95231 78-163, Y115F).
T2 sequence: T1 sequence with Y38F, Q44R

Assay [8] concerns the target HOXA2 (Homo sapiens, UniProt O43364 129-215, R185T).
The target in assay [9] is HOXA4 (Homo sapiens, UniProt Q00056 201-287, R217L).
Sequence of HOXA4 (Homo sapiens, UniProt Q00056 201-287, R217L) (Q00056 201-287 R217L): as the sequence (Q00056 201-287 W262R) above, with R17L, R62W counted along it
The target of assay [10] is HOXB4 (Homo sapiens, UniProt P17483 148-234, V174I).
Sequence of HOXB4 (Homo sapiens, UniProt P17483 148-234, V174I) (P17483 148-234 V174I): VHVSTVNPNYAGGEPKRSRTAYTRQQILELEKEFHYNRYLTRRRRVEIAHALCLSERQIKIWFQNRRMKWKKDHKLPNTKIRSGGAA
The target in assay [11] is HOXA2 (Homo sapiens, UniProt O43364 129-215, R185K).
Sequence of HOXA2 (Homo sapiens, UniProt O43364 129-215, R185K) (O43364 129-215 R185K): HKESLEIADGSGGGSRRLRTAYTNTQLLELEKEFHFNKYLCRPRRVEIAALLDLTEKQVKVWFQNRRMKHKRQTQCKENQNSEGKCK
Assay [12] has as its target HOXA4 (Homo sapiens, UniProt Q00056 201-287).
Assay [13] deals with VAX1 (Homo sapiens, UniProt Q5SQQ9 86-172).
Sequence of VAX1 (Homo sapiens, UniProt Q5SQQ9 86-172) (Q5SQQ9 86-172): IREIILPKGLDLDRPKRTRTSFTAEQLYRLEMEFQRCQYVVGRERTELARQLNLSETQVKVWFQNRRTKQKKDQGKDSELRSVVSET
The target of assay [14] is VAX1 (Homo sapiens, UniProt Q5SQQ9 86-172, T142I).
Sequence of VAX1 (Homo sapiens, UniProt Q5SQQ9 86-172, T142I) (Q5SQQ9 86-172 T142I): as the sequence (Q5SQQ9 86-172) above, with T57I counted along it
For assay [15], the target named is HOXA2 (Homo sapiens, UniProt O43364 129-215, Y150S).
Sequence of HOXA2 (Homo sapiens, UniProt O43364 129-215, Y150S) (O43364 129-215 Y150S): as the sequence (O43364 129-215 R185K) above, with Y22S, K57R counted along it
Assay [16] addresses HOXA4 (Homo sapiens, UniProt Q00056 201-287, W262F).
Assay [17] concerns the target HOXA2 (Homo sapiens, UniProt O43364 129-215).
Assay [18] concerns the target VAX1 (Homo sapiens, UniProt Q5SQQ9 86-172, K157R).
In assay [19] the target is HESX1 (Homo sapiens, UniProt Q9UBX0 95-180, F115L).
Sequence of HESX1 (Homo sapiens, UniProt Q9UBX0 95-180, F115L) (Q9UBX0 95-180 F115L): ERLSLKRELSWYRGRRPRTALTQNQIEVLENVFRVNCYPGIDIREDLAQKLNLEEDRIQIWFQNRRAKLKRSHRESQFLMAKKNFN
Assay [20] has as its target HESX1 (Homo sapiens, UniProt Q9UBX0 95-180, R109Q).

Where a chain is given by its changes, count along the chain named.

Sequence of HOXB4 (Homo sapiens, UniProt P17483 148-234) (P17483 148-234): as the sequence (P17483 148-234 V174I) above, with I27V counted along it
Sequence of VAX1 (Homo sapiens, UniProt Q5SQQ9 86-172, K157R) (Q5SQQ9 86-172 K157R): as the sequence (Q5SQQ9 86-172) above, with K72R counted along it
Sequence of HOXA4 (Homo sapiens, UniProt Q00056 201-287, W262F) (Q00056 201-287 W262F): as the sequence (Q00056 201-287 W262R) above, with R62F counted along it
Sequence of HOXA2 (Homo sapiens, UniProt O43364 129-215) (O43364 129-215): as the sequence (O43364 129-215 R185K) above, with K57R counted along it
Sequence of HESX1 (Homo sapiens, UniProt Q9UBX0 95-180, R165K) (Q9UBX0 95-180 R165K): as the sequence (Q9UBX0 95-180 F115L) above, with L21F, R71K counted along it
Sequence of HOXA2 (Homo sapiens, UniProt O43364 129-215, R185T) (O43364 129-215 R185T): as the sequence (O43364 129-215 R185K) above, with K57T counted along it
Sequence of HOXA4 (Homo sapiens, UniProt Q00056 201-287) (Q00056 201-287): as the sequence (Q00056 201-287 W262R) above, with R62W counted along it
Sequence of HESX1 (Homo sapiens, UniProt Q9UBX0 95-180, P111T) (Q9UBX0 95-180 P111T): as the sequence (Q9UBX0 95-180 F115L) above, with P17T, L21F counted along it
Sequence of HESX1 (Homo sapiens, UniProt Q9UBX0 95-180) (Q9UBX0 95-180): as the sequence (Q9UBX0 95-180 F115L) above, with L21F counted along it
Sequence of HESX1 (Homo sapiens, UniProt Q9UBX0 95-180, R109Q) (Q9UBX0 95-180 R109Q): as the sequence (Q9UBX0 95-180 F115L) above, with R15Q, L21F counted along it

Regarding ATGTATAA, the binding signal with HESX1 [1] is 7.77 upbm affinity estimate (log intensity, higher = more binding, comparable within an allelic series); in the assay with HESX1 [2], 7.72 upbm affinity estimate (log intensity, higher = more binding, comparable within an allelic series); in the assay with HESX1 [3], 7.36 upbm affinity estimate (log intensity, higher = more binding, comparable within an allelic series).
As to ATTAATGG, the binding signal with HOXB4 [4] was 13.4 upbm affinity estimate (log intensity, higher = more binding, comparable within an allelic series); with VENTX [5], 12.2 upbm affinity estimate (log intensity, higher = more binding, comparable within an allelic series); with HOXA4 [6], 10.7 upbm affinity estimate (log intensity, higher = more binding, comparable within an allelic series); with VENTX [7], 11.8 upbm affinity estimate (log intensity, higher = more binding, comparable within an allelic series); with HOXA2 [8], 12.6 upbm affinity estimate (log intensity, higher = more binding, comparable within an allelic series); with HOXA4 [9] it was 12.2 upbm affinity estimate (log intensity, higher = more binding, comparable within an allelic series). Also, the binding signal is 14.1 upbm affinity estimate (log intensity, higher = more binding, comparable within an allelic series) in the assay with HOXB4 [10]; 13.4 upbm affinity estimate (log intensity, higher = more binding, comparable within an allelic series) in the assay with HOXA2 [11]; 13.9 upbm affinity estimate (log intensity, higher = more binding, comparable within an allelic series) in the assay with HOXA4 [12]; 13 upbm affinity estimate (log intensity, higher = more binding, comparable within an allelic series) with VAX1 [13]; 12.6 upbm affinity estimate (log intensity, higher = more binding, comparable within an allelic series) with VAX1 [14]; 11.1 upbm affinity estimate (log intensity, higher = more binding, comparable within an allelic series) with HOXA2 [15]. In addition, the binding signal with HOXA4 [16] was 11.6 upbm affinity estimate (log intensity, higher = more binding, comparable within an allelic series); in the assay with HOXA2 [17], 12.3 upbm affinity estimate (log intensity, higher = more binding, comparable within an allelic series); in the assay with VAX1 [18], 12.5 upbm affinity estimate (log intensity, higher = more binding, comparable within an allelic series).
As to AACAATAC, the binding signal was 7.27 upbm affinity estimate (log intensity, higher = more binding, comparable within an allelic series) with HESX1 [1]; 7.3 upbm affinity estimate (log intensity, higher = more binding, comparable within an allelic series) with HESX1 [2]; 7.19 upbm affinity estimate (log intensity, higher = more binding, comparable within an allelic series) in the assay with HESX1 [3].
As to CATTAATG, the binding signal is 13.4 upbm affinity estimate (log intensity, higher = more binding, comparable within an allelic series) with HOXB4 [4]; 11.8 upbm affinity estimate (log intensity, higher = more binding, comparable within an allelic series) with VENTX [5]; 10.7 upbm affinity estimate (log intensity, higher = more binding, comparable within an allelic series) with HOXA4 [6]; 11.8 upbm affinity estimate (log intensity, higher = more binding, comparable within an allelic series) with VENTX [7]; 12.6 upbm affinity estimate (log intensity, higher = more binding, comparable within an allelic series) with HOXA2 [8]; 12.3 upbm affinity estimate (log intensity, higher = more binding, comparable within an allelic series) in the assay with HOXA4 [9]. Also, the binding signal with HOXB4 [10] was 14 upbm affinity estimate (log intensity, higher = more binding, comparable within an allelic series); with HOXA2 [11] it was 13.4 upbm affinity estimate (log intensity, higher = more binding, comparable within an allelic series); with HOXA4 [12], 14.2 upbm affinity estimate (log intensity, higher = more binding, comparable within an allelic series); with VAX1 [13] it was 12.7 upbm affinity estimate (log intensity, higher = more binding, comparable within an allelic series); with VAX1 [14], 12.5 upbm affinity estimate (log intensity, higher = more binding, comparable within an allelic series); with HOXA2 [15], 11.1 upbm affinity estimate (log intensity, higher = more binding, comparable within an allelic series). Further, the binding signal was 11.7 upbm affinity estimate (log intensity, higher = more binding, comparable within an allelic series) with HOXA4 [16]; 12.3 upbm affinity estimate (log intensity, higher = more binding, comparable within an allelic series) with HOXA2 [17]; 12.8 upbm affinity estimate (log intensity, higher = more binding, comparable within an allelic series) with VAX1 [18].
On to TAAATTAA, for which the binding signal with HOXB4 [4] is 12.9 upbm affinity estimate (log intensity, higher = more binding, comparable within an allelic series); in the assay with HOXB4 [10], 13.6 upbm affinity estimate (log intensity, higher = more binding, comparable within an allelic series); in the assay with VAX1 [13], 12.6 upbm affinity estimate (log intensity, higher = more binding, comparable within an allelic series); with HESX1 [3], 10.1 upbm affinity estimate (log intensity, higher = more binding, comparable within an allelic series); in the assay with VAX1 [14] it was 12.4 upbm affinity estimate (log intensity, higher = more binding, comparable within an allelic series); with VAX1 [18] it was 12.4 upbm affinity estimate (log intensity, higher = more binding, comparable within an allelic series).
Regarding ATTAGTGC, the binding signal was 9.5 upbm affinity estimate (log intensity, higher = more binding, comparable within an allelic series) with HESX1 [1]; 9.81 upbm affinity estimate (log intensity, higher = more binding, comparable within an allelic series) with HESX1 [2]; 8.71 upbm affinity estimate (log intensity, higher = more binding, comparable within an allelic series) with HESX1 [3]; 6.94 upbm affinity estimate (log intensity, higher = more binding, comparable within an allelic series) with HESX1 [19].
As to CGGCGAGC, the binding signal was 7.79 upbm affinity estimate (log intensity, higher = more binding, comparable within an allelic series) with HOXB4 [4] and 7.74 upbm affinity estimate (log intensity, higher = more binding, comparable within an allelic series) with HOXB4 [10].
Take CGCAGGCG: the binding signal with HOXB4 [4] is 7.74 upbm affinity estimate (log intensity, higher = more binding, comparable within an allelic series); with HOXB4 [10] it was 7.65 upbm affinity estimate (log intensity, higher = more binding, comparable within an allelic series).
With ACTATAGA, the binding signal is 7.13 upbm affinity estimate (log intensity, higher = more binding, comparable within an allelic series) in the assay with HESX1 [1]; 7.13 upbm affinity estimate (log intensity, higher = more binding, comparable within an allelic series) with HESX1 [2]; 7.02 upbm affinity estimate (log intensity, higher = more binding, comparable within an allelic series) with HESX1 [3].
Take CATAATAC: the binding signal with HESX1 [1] is 7.93 upbm affinity estimate (log intensity, higher = more binding, comparable within an allelic series); with HESX1 [2] it was 8.07 upbm affinity estimate (log intensity, higher = more binding, comparable within an allelic series); with VAX1 [13], 10.4 upbm affinity estimate (log intensity, higher = more binding, comparable within an allelic series); with VAX1 [14], 10 upbm affinity estimate (log intensity, higher = more binding, comparable within an allelic series); with VAX1 [18], 10.1 upbm affinity estimate (log intensity, higher = more binding, comparable within an allelic series).
Turning to CGTCCCGC, the binding signal is 7.48 upbm affinity estimate (log intensity, higher = more binding, comparable within an allelic series) in the assay with HOXB4 [4]; 7.82 upbm affinity estimate (log intensity, higher = more binding, comparable within an allelic series) with VENTX [5]; 7.87 upbm affinity estimate (log intensity, higher = more binding, comparable within an allelic series) with VENTX [7]; 7.45 upbm affinity estimate (log intensity, higher = more binding, comparable within an allelic series) with HOXB4 [10].
As for CTCAATTC, the binding signal with HESX1 [1] is 7.54 upbm affinity estimate (log intensity, higher = more binding, comparable within an allelic series); with HESX1 [2], 7.59 upbm affinity estimate (log intensity, higher = more binding, comparable within an allelic series); in the assay with HESX1 [3] it was 7.26 upbm affinity estimate (log intensity, higher = more binding, comparable within an allelic series).
On to AATCATTA, for which the binding signal with HOXB4 [4] was 13.2 upbm affinity estimate (log intensity, higher = more binding, comparable within an allelic series); in the assay with HOXA4 [6] it was 10.7 upbm affinity estimate (log intensity, higher = more binding, comparable within an allelic series); with HOXA2 [8] it was 12.4 upbm affinity estimate (log intensity, higher = more binding, comparable within an allelic series); in the assay with HOXA4 [9], 12.3 upbm affinity estimate (log intensity, higher = more binding, comparable within an allelic series); with HOXB4 [10], 13.8 upbm affinity estimate (log intensity, higher = more binding, comparable within an allelic series); with HOXA2 [11] it was 13.2 upbm affinity estimate (log intensity, higher = more binding, comparable within an allelic series). Moreover, the binding signal in the assay with HOXA4 [12] is 13.9 upbm affinity estimate (log intensity, higher = more binding, comparable within an allelic series); in the assay with VAX1 [13], 12.7 upbm affinity estimate (log intensity, higher = more binding, comparable within an allelic series); with VAX1 [14], 12.6 upbm affinity estimate (log intensity, higher = more binding, comparable within an allelic series); in the assay with HOXA2 [15], 10.8 upbm affinity estimate (log intensity, higher = more binding, comparable within an allelic series); in the assay with HOXA4 [16] it was 11.6 upbm affinity estimate (log intensity, higher = more binding, comparable within an allelic series); in the assay with HOXA2 [17], 12.1 upbm affinity estimate (log intensity, higher = more binding, comparable within an allelic series). Besides, the binding signal in the assay with VAX1 [18] was 12.4 upbm affinity estimate (log intensity, higher = more binding, comparable within an allelic series).
Regarding CCACTGCG, the binding signal with HESX1 [1] was 6.48 upbm affinity estimate (log intensity, higher = more binding, comparable within an allelic series); with HESX1 [2] it was 6.49 upbm affinity estimate (log intensity, higher = more binding, comparable within an allelic series); in the assay with HESX1 [20] it was 6.5 upbm affinity estimate (log intensity, higher = more binding, comparable within an allelic series); with HESX1 [3], 6.5 upbm affinity estimate (log intensity, higher = more binding, comparable within an allelic series); in the assay with HESX1 [19], 6.42 upbm affinity estimate (log intensity, higher = more binding, comparable within an allelic series).
Regarding GACTCGGC, the binding signal in the assay with HOXB4 [4] is 7.87 upbm affinity estimate (log intensity, higher = more binding, comparable within an allelic series); with HOXB4 [10], 7.65 upbm affinity estimate (log intensity, higher = more binding, comparable within an allelic series).
On to CGGGAGAG, for which the binding signal with HOXB4 [4] was 7.57 upbm affinity estimate (log intensity, higher = more binding, comparable within an allelic series); in the assay with HOXB4 [10], 7.66 upbm affinity estimate (log intensity, higher = more binding, comparable within an allelic series).
For the sequence CAGGGGGC, the binding signal was 7.45 upbm affinity estimate (log intensity, higher = more binding, comparable within an allelic series) in the assay with HOXB4 [4]; 7.88 upbm affinity estimate (log intensity, higher = more binding, comparable within an allelic series) with VENTX [5]; 7.91 upbm affinity estimate (log intensity, higher = more binding, comparable within an allelic series) in the assay with VENTX [7]; 7.09 upbm affinity estimate (log intensity, higher = more binding, comparable within an allelic series) in the assay with HOXA2 [8]; 7.54 upbm affinity estimate (log intensity, higher = more binding, comparable within an allelic series) in the assay with HOXB4 [10]; 10.1 upbm affinity estimate (log intensity, higher = more binding, comparable within an allelic series) with HOXA2 [11]. Moreover, the binding signal was 10.3 upbm affinity estimate (log intensity, higher = more binding, comparable within an allelic series) with HOXA2 [15] and 7.35 upbm affinity estimate (log intensity, higher = more binding, comparable within an allelic series) with HOXA2 [17].
